Experiment [1] deals with XIP peptide (Xip251-270) binding. Description: XIP fragment 251-270 binding compounds – biochemical, small-molecule microarray, fluorescence 635/667 nm, 0.1 µg/mL protein, primary screen (AID 1182). As to conditions: fluorescent protein binding, 635 nm, higher = more signal, called active from +8 up or from −8 down.
For experiment [2], the system named is XIP peptide (Xip251-270). Kind of experiment: compounds binding XIP fragment 251-270 – biochemical, small-molecule microarray, fluorescence 635/667 nm, 0.5 µg/mL protein, primary screen (AID 1183). The conditions noted are these: fluorescence 635 nm, higher = more signal.
A short description of experiment [3]: blood-stage malaria parasite viability loss – strain 3D7, DAPI fluorescence, 100 nL, primary screen (AID 1184).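 Note: parasites grown inside human red blood cells in medium with human serum.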 As to conditions: P. falciparum 3D7 growth, 3 d, higher = more signal.
Experiment [4] concerns the target Homeobox protein Hox-A13 (Mus musculus) (UniProt Q62424). Description: disruptors of Hoxa13 oligonucleotide interaction – biochemical, fluorescence polarization, labeled oligonucleotide, primary screen (AID 1185). As to conditions: Hoxa13:DNA binding, 15 min, higher = more signal, called active from +8 up or from −8 down.

SMILES strings stand for the structures. The source made the active and inactive calls.

Homeobox protein Hox-A13 (Mus musculus), sequence (Q62424 whole entry, looked up): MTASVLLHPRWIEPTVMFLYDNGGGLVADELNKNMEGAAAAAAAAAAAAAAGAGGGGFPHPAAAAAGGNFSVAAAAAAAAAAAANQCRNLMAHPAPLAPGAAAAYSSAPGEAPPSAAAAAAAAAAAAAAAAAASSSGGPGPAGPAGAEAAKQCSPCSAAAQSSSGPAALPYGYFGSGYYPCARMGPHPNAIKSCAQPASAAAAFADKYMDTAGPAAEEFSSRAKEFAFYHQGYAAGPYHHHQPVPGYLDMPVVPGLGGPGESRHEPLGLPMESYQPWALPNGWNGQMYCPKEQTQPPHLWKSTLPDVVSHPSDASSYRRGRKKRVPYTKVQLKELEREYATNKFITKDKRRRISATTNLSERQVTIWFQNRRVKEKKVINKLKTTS

In the case of `C[C@@H]1C=CCC(=O)OC[C@H](C)C(=O)N[C@@H](C)C(=O)OC1`, the values for the composite z-score in experiment [1] and in experiment [2] were 0.0195 (inactive) and -0.059, respectively. In addition, the values for the z-score in experiment [3] and in experiment [4] were -0.207 and 0.442 (inactive), respectively.

For `CC(C)(C)N1C(=O)[C@H]2[C@H]3[C@H](O)[C@H](O)CC(=NO[C@@H]4O[C@H](CO)[C@@H](O)[C@H](O)[C@H]4O)[C@@H]3CC[C@H]2C1=O`, the values for the composite z-score in experiment [1] and in experiment [2] were 1.16 (inactive) and 0.26, respectively. For the same compound, the z-score is 2.01 in experiment [3] and 0.0059 (inactive) in experiment [4].

On to `CCN1C(=O)[C@H]2[C@H]3[C@H](O)C=CC(=O)[C@@H]3CC[C@H]2C1=O`, for which the composite z-score in experiment [1] is -0.638 (inactive); in experiment [2], -0.0737. Moreover, the z-score in experiment [3] is 1.02; in experiment [4], 0.116 (inactive).

As to `O=C1[C@H]2[C@H]3[C@H](O)[C@H](O)CC(=NOCc4ccccc4)[C@H]3CC[C@H]2C(=O)N1C[C@@H]1CCCO1`, the composite z-score in experiment [1] is -0.344 (inactive); in experiment [2] it was 0.567. The z-score in experiment [3] was 0.319; in experiment [4], -1.68 (inactive).

On to `COc1ccc(O[C@@H]2[C@H](O)CO[C@H]2C=CC#Cc2ccccc2)cc1`, for which the composite z-score is -0.0908 (inactive) in experiment [1] and 0.799 in experiment [2]. Moreover, the z-score is -0.456 in experiment [3] and -3.09 (inactive) in experiment [4].

Take `CCOC(=O)NN=C1C[C@@H](O)[C@@H](O)[C@@H]2[C@@H]3C(=O)N(CC)C(=O)[C@@H]3CC[C@@H]12`: the composite z-score in experiment [1] was -0.359 (inactive); in experiment [2] it was 0.482. Further, the z-score is 0.518 in experiment [3] and 0.443 (inactive) in experiment [4].

As for `CCN1C(=O)[C@H]2[C@H]3[C@H](O)[C@H](O)CC(=NOC[C@@H](C)[C@H](OCc4ccccc4)C(C)C)[C@@H]3CC[C@H]2C1=O`, the results for the composite z-score in experiment [1] and in experiment [2] were 0.185 (inactive) and 0.757, respectively. In addition, the z-score in experiment [3] was 0.605; in experiment [4], -6.43 (inactive).

In the case of `Cc1cc(C)c(-c2cc([C@H](C)ON=C3[C@H]4CCn5c(=O)n(-c6ccccc6)c(=O)n5[C@H]4[C@H](O)[C@@H]4O[C@H]34)on2)c(C)c1`, the composite z-score is 2.08 (inactive) in experiment [1] and 0.0933 in experiment [2]. Moreover, the z-score in experiment [3] is 0.173; in experiment [4], -4.69 (inactive).

The record behind these values is PubChem BioAssay.
